MITF act: MITF TRPM1 promoter activation in melanoma cells; SK-MEL-5 TRPM1-promoter luciferase, 24 h; % of positive control, neutral wells = 0; activation, % at 12.5 µM; 0.75% of 300,000 active;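 active = mean activation of at least 80% with every replicate also reaching 80%; inconclusive = mean reaches 80% but some replicate falls short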;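 also: 0% = neutral control wells and 100% = parthenolide positive control wells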
esBAF inh: SWI/SNF esBAF complex inhibition; 2% of 350,000 active; mouse ES cells, Bmi1-luciferase knock-in reporter, 24 h; 100% = twice the neutral-well signal; reporter increase, % at 12.5 µM; AID 602393; in the data active = activation above about 40%; inconclusive = no clear call, values can overlap the other calls;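 also: 0% = median of the plate's neutral control wells and 100% = double that signal; a rise in the Bmi1 reporter signal indicates esBAF inhibition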
Wnt act: activators of Wnt/beta-catenin signaling; 1.2% of 300,000 active; Wnt/beta-catenin reporter cell assay, activator, plate reader; AID 743398; activation, % at 9.35 µM; in the data active = activation above about 30%, passing the limit was not always enough; inconclusive = no clear call, values can overlap the other calls;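 also: 0% = neutral control wells and 100% = positive control wells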
SMARCA2 act: increases SMARCA2 function in MMTV reporter cells | activation, % at 9.1 µM | AID 652017 | MG213 cells, MMTV-luciferase reporter, dexamethasone, overnight | 1% of 370,000 active; in the data active = activation above about 7.8%;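 also: 0% = vehicle wells and 100% = reference activator wells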
HSF1 inhib: HSF1 inhibition; activity change, negative = inhibition, % at 7.5 µM (by protocol); 0.77% of 300,000 active; NIH3T3-HGL HSE-luciferase, MG132-induced, luminescence 8 h; active compounds read low;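 active = more than half of replicate wells show activity change below -50%, luminescence cut by over half; inconclusive = some wells, but at most half, below -50%; inactive = no replicate well below -50%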;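 also: luciferase reports HSF-1 transcriptional activity via heat shock element; 0% = median of DMSO wells and -100% = zero luminescence signal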
HSF-1 act: increases HSF-1 driven luciferase reporter signal | NIH3T3-HGL HSF-1 luciferase reporter, MG132, 8 h; 100% = twice DMSO control signal | activation, % at 9 µM | 1.7% of 300,000 active | AID 504408;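 active = mean replicate activation of at least 50% with a set share of replicates each reaching 50%; inconclusive = only one of those two conditions met; inactive = mean below 50% and too few replicates reaching it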;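 also: 0% = median of the neutral control wells and 100% = twice that signal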
* marks the source's active call; other numbers are inactive results; ? = inconclusive; . = no result shown. Compounds with a hit are over-represented: about 4.3% of the library has one in this group of screens.

SMILES	MITF act	esBAF inh	Wnt act	SMARCA2 act	HSF1 inhib	HSF-1 act
COc1ccccc1CNCC(c1ccccc1)c1ccccc1	15	.	-1	-2	25	61*
O=C(Cc1ccccc1)NC(=S)Nc1ccc2oc(-c3ccccc3F)nc2c1	125*	7	.	3	11	14
CO[C@@H]1CN(C)C(=O)c2ccc(NS(C)(=O)=O)cc2OC[C@H](C)N(C)C[C@@H]1C	.	-3	.	.	.	.
CCOC(=O)C(NC(=O)c1ccc(F)cc1)(Nc1sc2c(c1C(N)=O)CCC2)C(F)(F)F (stereo not given)	-10	.	108*	4	-6	16
Cc1ccc(S(=O)(=O)N(C)C[C@@H]2OCCCC[C@H](C)Oc3ccc(NC(=O)NC(C)C)cc3C(=O)N([C@H](C)CO)C[C@@H]2C)cc1	.	-3	.	.	.	.
O=C(Nc1c(S(=O)(=O)c2ccc(Cl)cc2)csc1Br)c1ccccc1Cl	.	.	3	-3	8	54*
c1ccc2c(C3OCC4(CCCCC4)CO3)cccc2c1	.	45*	-5	2	.	.
Cc1ccc(C(=O)Nc2ccncc2)cc1S(=O)(=O)N1CCOCC1	12	-7	-2	-3	-27	-45
COc1ccccc1C(=O)N(CCC1CCCN1C)c1nc2ccccc2s1 (stereo not given)	5	.	-9	-7	-72*	-71
O=C(c1cc2cc(Br)ccc2o1)N1CCOCC1	39	.	0	3	13	14
COc1ccc(C2NN=C(c3ccc(C)cc3)S2)cc1OC (stereo not given)	57	.	41*	3	17	36
C[C@H](CO)N1C[C@H](C)[C@H](CN(C)Cc2ccc3c(c2)OCO3)Oc2ccc(N(C)C)cc2C1=O	.	-1	.	.	.	.
Cc1nn(Cc2ccccc2)c(Cl)c1C(=O)NCCc1ccccc1	60	.	47*	7	.	.
CC(C)c1ccc(N=C2N=C(N)c3ccccc32)cc1	-1	.	49*	3	12	18
COc1ccc(NC(=O)N(C)C[C@H]2Oc3ccc(NC(=O)Nc4ccc5c(c4)OCO5)cc3C(=O)N([C@@H](C)CO)C[C@@H]2C)cc1	.	-4	.	.	.	.
COc1ccc(S(=O)(=O)N(C)C[C@@H]2Oc3ccc(NC(=O)CCN4CCOCC4)cc3CC(=O)N([C@H](C)CO)C[C@H]2C)cc1	.	-1	.	.	.	.
Cc1nccc(-c2ccc3c(c2)OCO3)n1	-1	.	4	1	-4	-11
C[C@@H]1CN([C@@H](C)CO)C(=O)c2cccc(NC(=O)c3ccc(-c4nccs4)cc3)c2O[C@@H]1CN(C)C(=O)Nc1ccc2c(c1)OCO2	.	4	.	.	.	.
CCCN1C[C@H](C)[C@@H](OC)CN(C)C(=O)c2cc(NC(=O)Nc3c(C)noc3C)ccc2OC[C@H]1C	.	2	.	.	.	.
CCOC(=O)c1cc(-c2ccccc2)nn1Cc1cc(CC)no1	73	61*	15	3	7	10
N#Cc1c(N)nc2c(c1N)CC(COc1ccccc1)O2 (stereo not given)	?	.	.	6	23	35
Cc1cccn2cc(-c3ccc(F)cc3)nc12	-2	1	55*	6	32	47
Cc1cc(C(=O)Nc2nnc(C3CCCCC3)s2)no1	7	18	-1	-1	3	4
COc1cc(C2NC(=O)NC(C)=C2C(=O)OCC2CCCO2)ccc1O (stereo not given)	-3	-7	0	0	-87*	-90
O=C(NCC1CC1)c1ccc2c3n(nc2c1)-c1ccc(Cl)cc1CO3	59	44*	25	6	14	11
SMILES	MITF act	esBAF inh	Wnt act	SMARCA2 act	HSF1 inhib	HSF-1 act
Cn1c(=O)c(C(=O)c2ccccc2)nc2ccccc21	-6	1	.	0	4	23
COc1cccc(C(=O)N=c2sc3c(C)ccc(OC)c3n2C)c1	54	48*	20	0	17	43
CN(C)/C=C(\C#N)C(=O)Nc1ccc(F)c(Cl)c1	.	.	37*	2	0	24
CCOc1ccc(N(CC(=O)NC2CCCCC2)C(=O)CCC(=O)Nc2nc(C)cs2)cc1	3	-20	-1	-2	-59*	-60
CCCC#Cc1ccc([C@H]2[C@@H](CO)N(S(C)(=O)=O)[C@H]2C#N)cc1	.	-2	.	.	.	.
CO[C@@H]1CN(C)C(=O)c2cc(NC(=O)Nc3cccc(Cl)c3)ccc2OC[C@@H](C)N(C(=O)Nc2c(C)noc2C)C[C@@H]1C	.	3	.	.	.	.
O=C(O)C1CCCCC1C(=O)Nc1ccc2c(c1)CCC2 (stereo not given)	12	-8	.	-1	84	123*
COc1ccc(/C(C)=N/NC(=O)c2ccccc2OCc2ccccc2)c(OC)c1	45	50*	.	5	3	3
CCCNC(=O)C[C@H]1CC[C@@H]2[C@@H](COc3ccc(NC(=O)c4ccc5c(c4)OCO5)cc3C(=O)N2C)O1	.	3	.	.	.	.
CCC1(CC)Nc2ccccc2C(=O)N1c1ccc(OC)cc1	42	.	53*	6	34	28
CC(C)(C)C(=O)NC(=S)NCCc1ccccc1	61	43*	0	2	7	2
O=C(Nc1ccc(F)cc1)Nc1ccccc1F	55	74*	-5	4	15	24
C[C@H]1CN([C@@H](C)CO)C(=O)c2cc(C#CC3CC3)cnc2O[C@H]1CN(C)Cc1ccccn1	.	-3	.	.	.	.
C=CCSc1ncc(-c2ccccc2)cn1	73	50*	?	6	22	24
CC(C)(C)N1C(=O)c2ccc(C(=O)Nc3ccc(O)cc3)cc2C1=O	.	?	48*	6	10	27
Cn1nc(-c2ccccc2F)c2cc(C(=O)Nc3ccc4c(c3)OCCO4)sc21	12	9	3	0	9	20
CCCCNC(=O)c1ccc2c(OCC)n(CCCC)nc2c1	-1	-6	-3	1	-7	-25
O=C(Nc1nc(-c2ccc3c(c2)OCO3)cs1)C1COc2ccccc2O1 (stereo not given)	.	-8	-3	-2	4	-16
COc1ccc2nc(NC(=O)c3ccccc3[N+](=O)[O-])sc2c1	16	50*	8	0	24	34
COc1cc(C2C(C#N)=C(N)OC3=C2C(=O)CC(C)(C)C3)cc([N+](=O)[O-])c1O (stereo not given)	-7	.	40*	-4	3	13
C[C@H]1CN([C@@H](C)CO)C(=O)Cc2cc(NC(=O)Nc3cccc4ccccc34)ccc2O[C@H]1CN(C)C(=O)Nc1ccc2c(c1)OCO2	.	2	.	.	.	.
COc1cccc(-n2nc(C#N)c(Cl)cc2=O)c1	-90	.	-7	-11	155	225*
COc1ccccc1NC(=O)N(C)C[C@@H]1Oc2cc(Br)ccc2S(=O)(=O)N([C@@H](C)CO)C[C@H]1C	.	-3	.	.	.	.
Cc1ccc(C(=O)Nc2cccc(Oc3ccccc3)c2)o1	90*	69*	.	2	22	58*
C[C@@H]1CN([C@H](C)CO)S(=O)(=O)c2ccc(C3=CCCCC3)cc2O[C@@H]1CN(C)C(=O)Nc1ccc2c(c1)OCO2	.	-8	.	.	.	.
COc1ccc(NC(=O)N[C@@H]2CC[C@H](CC(=O)NC3CCCCC3)O[C@H]2CO)cc1	.	-8	.	.	.	.
O=C(CN1CCOCC1)Nc1scc2c1c(=O)oc1ccccc12	.	.	1	0	-1	0
